Drawing on PubChem BioAssay (Tox21), this text covers Potency and outcome for seven compounds.

A short description of assay [1]: A CellTox Green Cytotoxicity Assay to monitor cytotoxicity in HEK293 cells - 32 hour (AID 1224881). Also: nearly all actives have a fitted effect of over 40% in size. The method in brief:
(§1)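 Fluorescence from a DNA-binding dye excluded by viable cells was measured repeatedly in the same HEK293 wells (600 cells/well) during continuous compound exposure at 37 C. Each assay gives one read point: 0, 8, 16, 24, 32 or 40 h.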

Assay [2] can be described thus: A CellTox Green Cytotoxicity Assay to monitor cytotoxicity in HepG2 cells - 0 hour (AID 1224882). Also: nearly all actives have a fitted effect of over 35% in size. The method in brief:
(§2)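 Real-time cytotoxicity: fluorescence of a cell-impermeant cyanine dye binding DNA of dead HepG2 cells, measured repeatedly (0–40 h) during compound exposure at 37 C. Cells seeded 600/well with reagent, dosed after 5 h.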

Assay [3] in a line: A CellTox Green Cytotoxicity Assay to monitor cytotoxicity in HepG2 cells - 32 hour (AID 1224883). Also: nearly all actives have a fitted effect of over 50% in size. The method in brief:
as §2

Assay [4] can be described thus: A CellTox Green Cytotoxicity Assay to monitor cytotoxicity in HEK293 cells - 8 hour (AID 1224884). Also: nearly all actives have a fitted effect of over 35% in size. The method in brief:
as §1

A short description of assay [5]: qHTS RealTime-Glo MT Cell Viability Assay in HepG2 cells - 16 hour (AID 1224885). Also: nearly all actives have a fitted effect of over 50% in size. The method in brief:
(§3)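 Tox21 10K library screened in qHTS format on HepG2 cells carrying RealTime-Glo reagents. Compounds were added after a 5 h preincubation, and the luminescent signal from continuous culture was measured repeatedly during 40 h treatment.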
(qHTS replaces the single test concentration by a dilution series.)

Assay [6] can be described thus: qHTS RealTime-Glo MT Cell Viability Assay in HEK293 cells - 24 hour (AID 1224886). Also: top concentration of the series differs between compounds; nearly all actives have a fitted effect of over 50% in size. The gist of the method:
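Luminescence generated by NanoLuc from substrate produced by living HEK293 cells served as the viability signal. Each value reflects the reading at its stated time point during continuous 40 h compound exposure at 37 C.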

The nature of assay [7]: qHTS RealTime-Glo MT Cell Viability Assay in HEK293 cells - 8 hour (AID 1224887). Also: top concentration of the series differs between compounds; nearly all actives have a fitted effect of over 50% in size. The gist of the method:
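Luminescence, which tracks viable cell number through reduction of the prosubstrate to a NanoLuc substrate, was read over continuous 37 C culture. Cells (600/well) were premixed with reagent and rested 5 h before 23 nL of compound in DMSO was pinned.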

A short description of assay [8]: A CellTox Green Cytotoxicity Assay to monitor cytotoxicity in HEK293 cells - 16 hour (AID 1224888). Also: nearly all actives have a fitted effect of over 35% in size. The method in brief:
as §1

The nature of assay [9]: qHTS RealTime-Glo MT Cell Viability Assay in HepG2 cells - 0 hour (AID 1224889). Also: nearly all actives have a fitted effect of over 50% in size. The gist of the method: as §3
Assay [10] is described as follows: A CellTox Green Cytotoxicity Assay to monitor cytotoxicity in HepG2 cells - 8 hour (AID 1224890). Also: nearly all actives have a fitted effect of over 45% in size. The method in brief:
as §2

Assay [11] is described as follows: qHTS assay to identify small molecule antagonists of the estrogen receptor alpha (ER-alpha) signaling pathway using the BG1 cell line in the presence of 0.1 nM 17-beta-estradiol - cell viability counter screen (AID 1259241). Also: nearly all actives have a fitted effect of over 40% in size. The method in brief:
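CellTiter-Fluor read (30 min, 37C) on ER-alpha/ERE-luc VM7Luc4E2 cells; 22 hr compound treatment; agonist 0.1 nM E2 final; same-well multiplex.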

Assay [12] in a line: qHTS assay to identify small molecule antagonists of the androgen receptor (AR) signaling pathway using the MDA cell line in the presence of 0.5 nM R1881 - cell viability counter screen (AID 1259242). Also: nearly all actives have a fitted effect of over 45% in size. The method in brief: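 Live-cell protease activity was measured by CellTiter-Fluor fluorescence after 30 min. Before that, MDA-kb2 MMTV-luciferase cells had 16 hr at 37C without CO2, exposed to test compounds and 0.5 nM R1881 final.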

The target in assay [13] is Estrogen receptor (Homo sapiens) (UniProt P03372). The assay can be described thus: qHTS assay to identify small molecule antagonists of the estrogen receptor alpha (ER-alpha) signaling pathway using the BG1 cell line in the presence of 0.1 nM 17-beta-estradiol (AID 1259244). Also: nearly all actives have a fitted effect of over 50% in size. The gist of the method:
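Luciferase luminescence (ONE-Glo, 30 min at room temperature) was read after 22 hr at 37C exposure to compounds plus 17beta-estradiol at 0.1 nM final. Cells were VM7Luc4E2 with endogenous ER-alpha and an ERE-driven luciferase, pre-cultured 5 days in hormone-depleted medium.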

Assay [14] is described as follows: qHTS assay to identify small molecule HDAC inhibitors (AID 1259364). Also: nearly all actives have a fitted effect of over 45% in size. Also: potency is read from the fitted curve at half-maximal effect. The method in brief: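 Luminescence read after 30 min room-temperature HDAC-Glo incubation measures cellular class I/II HDAC activity. Compounds were applied for 2 hr at 37 C to HCT-116 wild-type cells seeded the day before.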
Assay [15] in a line: qHTS assay to identify small molecule HDAC inhibitors - cell viability counter screen (AID 1259365). The gist of the method:
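To flag cytotoxic hits, 1,500 wild-type HCT-116 cells per well, plated the day before, receive test compounds for 2hr at 37 C before CellTiter-Glo reagent and a luminescence read.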

The nature of assay [16]: qHTS assay to identify small molecule agonists of the sonic hedgehog signaling (Shh) pathway - cell viability counter screen (AID 1259366). Also: nearly all actives have a fitted effect of over 50% in size. The gist of the method: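 Fluorescence from CellTiter-Fluor reports live cells in this counter screen. NIH/3T3-derived Gli1-Luc reporter cells receive test compounds for 24hr at 37C; reagent goes in at 23hr.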
Assay [17] in a line: qHTS assay to identify small molecule antagonists of the sonic hedgehog signaling (Shh) pathway - cell viability counter screen (AID 1259367). Also: nearly all actives have a fitted effect of over 55% in size. The method in brief:
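CellTiter-Fluor signal in conditioned medium-stimulated 3T3 Gli1-Luc cells, 23 hr compound exposure, 37C.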

The nature of assay [18]: qHTS assay to identify small molecule agonists of the sonic hedgehog signaling (Shh) pathway (AID 1259368; calls by dose curve;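 also: NIH/3T3-derived 3T3Gli1-Luc cells carrying a stable Gli1-driven firefly luciferase reporter; series mostly up to about 92 µM; nearly all actives have a fitted effect of over 15% in size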). The gist of the method:
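Luminescence was read after 30 min at room temperature with luciferase reagent. Before that, 3T3Gli1-Luc cells (NIH/3T3 clone, stable Gli1-Luc reporter; 2,000/well) were exposed to compounds for 24 hr at 37C, 5% CO2, compounds being added 4 hr post-plating.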

The nature of assay [19]: qHTS assay to identify small molecule phospholipidosis (PLD) inducers (AID 1259344; active = well fitted curve in the direction sought with a large enough effect; an effect the other way counts as inactive or inconclusive). The method in brief: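 Accumulated phospholipid, stained red by LipidTOX during 24 h compound treatment of HepG2 cells at 37 C, is quantified from images as pit number and intensity, normalised per cell using Hoechst-stained nuclei.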

The structures appear in SMILES notation. Unmarked numbers belong to inactive results. Inconclusive results are not listed. The source made the active and inactive calls. Unless noted, calls follow the shape of the dose curve; as a rule, active = well fitted curve in the direction sought with a large enough effect in the repeat runs; inconclusive = weak or mixed curves; inactive = no such curve, though single readings can be large; an effect the other way counts as inactive or inconclusive.

Sequence of Estrogen receptor (Homo sapiens) (P03372 whole entry, looked up): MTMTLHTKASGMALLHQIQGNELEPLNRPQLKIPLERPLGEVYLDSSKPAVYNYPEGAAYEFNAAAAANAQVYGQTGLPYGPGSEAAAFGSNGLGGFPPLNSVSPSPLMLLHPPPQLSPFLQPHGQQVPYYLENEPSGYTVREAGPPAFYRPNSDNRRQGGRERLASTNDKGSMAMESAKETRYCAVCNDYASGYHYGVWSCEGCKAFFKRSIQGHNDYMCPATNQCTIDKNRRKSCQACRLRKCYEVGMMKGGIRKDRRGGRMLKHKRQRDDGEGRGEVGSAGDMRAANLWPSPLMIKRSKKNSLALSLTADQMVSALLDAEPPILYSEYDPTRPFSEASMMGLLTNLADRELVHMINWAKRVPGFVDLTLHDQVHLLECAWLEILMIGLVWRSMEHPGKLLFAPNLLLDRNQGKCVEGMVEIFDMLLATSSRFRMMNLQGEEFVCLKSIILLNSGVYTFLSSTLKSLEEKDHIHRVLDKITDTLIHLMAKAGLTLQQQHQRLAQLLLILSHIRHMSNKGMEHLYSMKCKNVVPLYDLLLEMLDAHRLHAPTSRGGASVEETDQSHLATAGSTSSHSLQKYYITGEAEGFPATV

As for `CC1=CCC(C(C)C)C=C1` (centres undefined), the Potency entry in [1], in assay [2], in [3], in assay [4], in assay [5] and in [6] was “inactive” throughout. The Potency result in assay [7], in [8], in assay [9], in assay [10], in assay [11] and in assay [12] was “inactive” throughout. Also, the Potency entry in assay [13], in [14], in assay [16] and in [17] was “inactive” throughout. Further, the outcome in assay [15] and in assay [18] was inactive.

Take `CCCCOCCOCCOCCOCCO`: the Potency entry in assay [1], in assay [2], in assay [3], in assay [4], in [5] and in assay [6] was “inactive” each time. In addition, the Potency result in assay [7], in [8], in assay [9], in assay [11], in assay [12] and in assay [13] was “inactive” throughout. The Potency result in assay [14], in [16] and in [17] was “inactive” throughout. In addition, the compound was classed as inactive in [15] and in assay [18].

On to `CC(=O)c1ccc2c(c1)[C@H](NC(=O)c1ccc(F)cc1)[C@@H](O)C(C)(C)O2`, for which the Potency result in [1], in assay [2], in assay [3], in assay [4], in [5] and in assay [6] was “inactive” in each case. In addition, the Potency entry in assay [7], in [8], in assay [9], in assay [10], in [11] and in assay [12] was “inactive” in each case. The Potency result in assay [14] was “inactive”. The compound was called inactive in [15] and in assay [18].

As for `CCOC(=S)SSC(=S)OCC`, the Potency entry in assay [1], in assay [2], in assay [3], in assay [4], in assay [5] and in [6] was “inactive” in each case. The Potency result in assay [7], in [8], in assay [9], in assay [11], in [12] and in assay [13] was “inactive” throughout. Besides, the Potency result in [19], in assay [14], in assay [16] and in assay [17] was “inactive” each time. Also, the compound was called inactive in assay [15] and in assay [18].

As for `CC(C(=O)O)c1ccc(C(=O)c2ccccc2)s1` (centres undefined), the Potency entry in assay [1], in [2], in [3], in assay [4], in assay [5] and in assay [6] was “inactive” in each case. Moreover, the Potency result in [7], in assay [8], in assay [9], in assay [11], in [12] and in assay [13] was “inactive” in each case. Further, the Potency entry in assay [19] and in assay [16] was “inactive” throughout. In assay [14], the Potency is 6.68 µM (active). Moreover, the result in [15] and in assay [18] was inactive.

Consider `CCN1CCC[C@H]1CNC(=O)c1c(OC)ccc(Br)c1OC`, for which the Potency result in assay [1], in [2], in [3], in assay [4], in assay [5] and in assay [6] was “inactive” each time. Besides, the Potency entry in assay [7], in [8], in assay [9], in assay [11], in assay [12] and in [13] was “inactive” in each case. For the same compound, the Potency result in assay [19], in assay [14], in assay [16] and in [17] was “inactive” in each case. Also, the compound was classed as inactive in assay [15] and in [18].

Consider `O=S(=O)(O)c1ccc(O)c2ncccc12`, for which the Potency result in assay [1], in assay [2], in assay [3], in assay [4], in assay [5] and in [6] was “inactive” throughout. The Potency result in assay [7], in assay [8], in assay [9], in assay [11], in [12] and in [13] was “inactive” throughout. Moreover, the Potency entry in [14] and in assay [16] was “inactive” in each case. Also, the outcome in assay [15] and in [18] was inactive.
